From PubChem
Only some compounds are listed: those with a hit (about 12% of all), similar ones and a draw of the others.
BAZ2B inh: blocks human BAZ2B. Q9UIF8. AlphaScreen BAZ2B-H3K14Ac peptide displacement. Potency, µM (highest dose often 114 µM), for the others: at the top dose activity change, negative = inhibition, hits mostly inhibitors. 360,000 tested, 4.4% active. AID 504333; further: potency means the concentration at half of the fitted maximal effect; on the % scale 0 is the no-effect control and ±100 the full control effect; nearly all actives have a fitted effect of over 60% in size
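AlphaScreen luminescence quantifies BAZ2B engagement of H3K14Ac peptide; the protein and biotinylated peptide are both at 50 nM final, buffer PBS pH 7.4 with 0.01% Tween-20, all steps at room temperature.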
PI5P4Ka inh: PI5P4K alpha (human) kinase inhibition; P48426; PI5P4Kalpha enzyme, ADP-Glo luminescence, 60 min; active compounds read low; max response, %; 330,000 tested, 1.2% active; AID 652105; active means max response of -50% or lower; inconclusive means between -30% and -50%; inactive means -30% or higher; further: value at the top dose of about 77 µM; on the % scale 0 is the no-effect control and ±100 the full control effect
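Human PI5P4Kalpha with substrate in 0.038 M HEPES pH 7.4, 0.28 mM EGTA, 0.1% CHAPS, 5% DMSO; reaction started with 5 microM ATP (final), 60 min at room temperature. ADP formed read by ADP-Glo luminescence.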
JMJD2A Tudor: blocks the human JMJD2A Tudor domain | O75164 | 390,000 tested, 4.4% active | Potency, µM (doses to about 114 µM), inactives show at the highest dose activity change, negative = inhibition, most hits filed as inhibitors | AlphaScreen JMJD2A-Tudor / H3K4me3 peptide binding | AID 504339; further: potency means the concentration at half of the fitted maximal effect; on the % scale 0 is the no-effect control and ±100 the full control effect; nearly all actives have a fitted effect of over 50% in size
PLK1 PBD inh: inhibitors of human PLK1 polo-box domain binding. P53350. Plk1 PBD binding of FITC phosphopeptide, fluorescence polarization. Potency, µM, for the others: max response, negative = inhibition, usual class: inhibitors. 360,000 tested, 2.8% active; further: potency means the concentration at half of the fitted maximal effect; series mostly up to about 57 µM; on the % scale 0 is the no-effect control and ±100 the full control effect; nearly all actives have a fitted effect of over 65% in size
G9a block: inhibitors of human histone lysine methyltransferase G9a; Q96KQ7; G9a H3K9 monomethylation, AlphaScreen, 2 h; Potency, µM (doses to about 102 µM), for inactives: at the highest dose activity, negative = inhibition, actives largely listed as inhibitors; 350,000 tested, 8.8% active; AID 504332; further: potency means the concentration at half of the fitted maximal effect; on the % scale 0 is the no-effect control and ±100 the full control effect; nearly all actives have a fitted effect of over 75% in size
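Signal arises when biotinylated H3K9 peptide, once monomethylated, bridges streptavidin donor and antibody-captured acceptor beads. Enzyme at 20 nM was preincubated 15 min with test compounds; peptide 500 nM and SAM 20 uM then reacted for 2 h.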
HP1b chromo inh: HP1-beta chromodomain-methylated histone interaction inhibition; P83916; AlphaScreen HP1-beta / biotin-H3K9me3 peptide binding; Potency, µM (series often up to 114 µM), for the others: top-dose activity change, negative = inhibition, usual class: inhibitors; 390,000 tested, 0.56% active; AID 540317; further: potency means the concentration at half of the fitted maximal effect; nearly all actives have a fitted effect of over 70% in size
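Compound inhibition of the preformed complex between 50 nM HP1-beta and 50 nM biotinylated H3K9me3 peptide was read by AlphaScreen. Buffer was PBS pH 7.4 with 0.01% Tween-20. Incubations ran 30 min at room temperature, with 10 ug/mL donor/acceptor beads.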
TbPYK confirm: confirmation of Trypanosoma brucei pyruvate kinase inhibitors. shares compounds with PLK1 PBD inh. Potency, µM (series often up to 76.9 µM), for inactives: at the highest dose activity change, negative = inhibition, usual class: inhibitors. 890 tested, 67% active. recombinant TbPYK, Kinase-Glo ATP luminescence; further: potency means the concentration at half of the fitted maximal effect; on the % scale 0 is the no-effect control and ±100 the full control effect; nearly all actives have a fitted effect of over 70% in size
TbPYK orthogonal: TbPYK inhibition, orthogonal confirmation. shares compounds with PLK1 PBD inh. recombinant TbPYK, ADP-Glo luminescence, 60 min. Potency, µM (doses to about 76.9 µM), for the others: top-dose activity change, negative = inhibition, usual class: inhibitors. 890 tested, 62% active; further: potency means the concentration at half of the fitted maximal effect; on the % scale 0 is the no-effect control and ±100 the full control effect; nearly all actives have a fitted effect of over 75% in size
Active calls of the source: *; [ ] = another dose, or the depositor's remark. Unless noted, the call rests on the fitted dose curve; in most records, active means well fitted curve in the direction sought with a large enough effect; inconclusive means small, poorly fitted or top-dose-only effect, or another doubt; inactive means no such curve, though single readings can be large; an effect the other way counts as inactive or inconclusive.

What do the screens show for `O=C(Cn1nc(-c2ccccc2)c2ccccc2c1=O)NCC1CCCO1` (stereo not drawn)?
BAZ2B inh: 4.9%; PI5P4Ka inh: -2.1; JMJD2A Tudor: 10.7%; PLK1 PBD inh: -3.0%; G9a block: -6.2%; HP1b chromo inh: 54.6%

What do the screens show for `CCCS(=O)(=O)N1CCC(C(=O)NCCCN(CC)c2cccc(C)c2)CC1`?
BAZ2B inh: 12.4%; PI5P4Ka inh: 3.1; JMJD2A Tudor: -9.4%; PLK1 PBD inh: 1.6%; G9a block: inconclusive; HP1b chromo inh: 19.1%

What do the screens show for `S=C(c1ccc(Br)cc1)N1CCN(Cc2ccccc2)CC1`?
BAZ2B inh: inconclusive; JMJD2A Tudor: inconclusive; PLK1 PBD inh: 6.7µM*; HP1b chromo inh: -34.6%; TbPYK confirm: 1.26µM*; TbPYK orthogonal: 8.91µM*

Results for COC1=C(OC)C(=O)C(Sc2ccc3ccccc3c2)=CC1=O ?
PI5P4Ka inh: -90.8*; JMJD2A Tudor: 3.55µM*; PLK1 PBD inh: 0.752µM*; HP1b chromo inh: 4.47µM*; TbPYK confirm: 0.355µM*; TbPYK orthogonal: 2.24µM*

What do the screens show for `O=C(N/N=C/c1ccco1)c1ccc(NC(=O)c2ccc(Cl)cc2)cc1`?
BAZ2B inh: 1.6%; PI5P4Ka inh: inconclusive; JMJD2A Tudor: -14.0%; PLK1 PBD inh: -24.6%; G9a block: -7.5%; HP1b chromo inh: 13.8%

How did COC(=O)c1ccc2nc(-c3ccco3)c(Cc3ccccc3C(F)(F)F)n2c1 do in these assays?
PI5P4Ka inh: -3.6; PLK1 PBD inh: inconclusive; TbPYK confirm: inconclusive; TbPYK orthogonal: inconclusive

What do the screens show for `CCN(CC)S(=O)(=O)c1ccc(C(=O)NCCN(C)C)cc1`?
BAZ2B inh: -31.6%; PI5P4Ka inh: -0.8; JMJD2A Tudor: -7.5%[11.4 µM]; PLK1 PBD inh: -4.5%; G9a block: -21.8%; HP1b chromo inh: 48.2%

What do the screens show for `O=C(O)/C=C/C(=O)Nc1ccc(Oc2ccccc2)cc1`?
BAZ2B inh: -23.1%; PI5P4Ka inh: -7.5; JMJD2A Tudor: -11.7%; PLK1 PBD inh: 1.9%; HP1b chromo inh: 24.3%

How did COc1ccc(CCN2C(=O)C=CC2=O)cc1OC do in these assays?
PI5P4Ka inh: -11.1; JMJD2A Tudor: 31.6µM*; PLK1 PBD inh: 6.7µM*; HP1b chromo inh: inconclusive; TbPYK confirm: 4.47µM*; TbPYK orthogonal: 5.62µM*

How did CC(=O)Nc1nnc([N+](=O)[O-])s1 do in these assays?
PI5P4Ka inh: -5.8; PLK1 PBD inh: -25.6%

Results for CN1CCN(S(=O)(=O)c2ccc(N3CCN(c4ccc(O)cc4)CC3)c([N+](=O)[O-])c2)CC1 ?
BAZ2B inh: inconclusive; PI5P4Ka inh: -16.4; JMJD2A Tudor: 31.6µM*; PLK1 PBD inh: -1.2%; G9a block: 7.94µM*; HP1b chromo inh: 70.8µM*; TbPYK confirm: 11.2µM*; TbPYK orthogonal: 17.8µM*

Results for N#Cc1ccc(NC(=O)CSc2nc3[nH]c(=O)cc(O)c3s2)cc1 ?
BAZ2B inh: -9.9%; PI5P4Ka inh: -8.5; JMJD2A Tudor: inconclusive; PLK1 PBD inh: -3.5%; G9a block: inconclusive; HP1b chromo inh: 24.4%

How did CCOC(=O)CCc1c(C)nc(SCCCn2c(=O)[nH]c3ccccc32)c(C#N)c1C do in these assays?
BAZ2B inh: -2.4%; JMJD2A Tudor: 28.2µM*; PLK1 PBD inh: -15.5%; G9a block: inconclusive; HP1b chromo inh: 25.0%; TbPYK confirm: 5.62µM*; TbPYK orthogonal: 14.1µM*

Results for c1csc(CNc2ccnc(-c3ccc4c(c3)OCO4)n2)c1 ?
G9a block: -4.1%[0.501 µM]

Results for CC(=O)C1=C(C)NC(SCC(N)=O)=C(C#N)C1C (stereo not drawn) ?
BAZ2B inh: -8.4%; PI5P4Ka inh: inconclusive; JMJD2A Tudor: 12.6µM*; PLK1 PBD inh: 21.2µM*; G9a block: inconclusive; HP1b chromo inh: inconclusive; TbPYK confirm: inconclusive; TbPYK orthogonal: inconclusive

How did CCN(CC)C(=S)SCC(=O)c1ccccc1 do in these assays?
BAZ2B inh: 26.5%[57.1 µM]; JMJD2A Tudor: 20.3%; PLK1 PBD inh: -7.8%; G9a block: -1.1%; HP1b chromo inh: 57.7%

What do the screens show for `Cc1c(C(=O)N(C)C)sc2c1c(=O)n(-c1ccc(F)cc1)c(=O)n2Cc1ccccc1C#N`?
BAZ2B inh: -3.7%; JMJD2A Tudor: 0.0%; G9a block: 5.0%[59 µM]; HP1b chromo inh: 28.5%

What do the screens show for `COc1cc(/C=C2\C(=O)ON=C2c2ccccc2)cc(OC)c1OC`?
BAZ2B inh: inconclusive; PI5P4Ka inh: -25.0; JMJD2A Tudor: -22.5%; PLK1 PBD inh: 7.52µM*; G9a block: inconclusive; HP1b chromo inh: 20.8%; TbPYK confirm: inconclusive; TbPYK orthogonal: inconclusive

Results for Nc1ccc2c(c1)C(=O)C(=O)c1ccccc1-2 ?
BAZ2B inh: inconclusive; PI5P4Ka inh: -27.1; JMJD2A Tudor: inconclusive; PLK1 PBD inh: 1.5µM*; G9a block: 5.6%[0.501 µM]; HP1b chromo inh: 20µM*; TbPYK confirm: 14.1µM*; TbPYK orthogonal: inconclusive

Results for CCN(CC(=O)Nc1ccc(OC)cc1)C(=O)c1ccc2c(c1)NC(=O)C(C)S2 (stereo not drawn) ?
BAZ2B inh: -1.1%; PI5P4Ka inh: 5.3; JMJD2A Tudor: -9.7%; PLK1 PBD inh: -2.8%; G9a block: -5.8%[12.7 µM]; HP1b chromo inh: 29.2%; TbPYK confirm: 28.2µM*; TbPYK orthogonal: 35.5µM*

What do the screens show for `CC(=O)C1=C(C)NC(SCC(N)=O)=C(C#N)C1CC(C)C` (stereo not drawn)?
BAZ2B inh: -14.7%; PI5P4Ka inh: inconclusive; JMJD2A Tudor: 22.4µM*; PLK1 PBD inh: -17.7%; G9a block: 7.08µM*; HP1b chromo inh: -35.7%; TbPYK confirm: 7.08µM*; TbPYK orthogonal: 8.91µM*

How did Oc1ccc(C(=S)N2CCN(Cc3ccccc3)CC2)cc1 do in these assays?
BAZ2B inh: -24.8%; PI5P4Ka inh: inconclusive; JMJD2A Tudor: inconclusive; PLK1 PBD inh: 2.67µM*; G9a block: 2.24µM*; HP1b chromo inh: inconclusive; TbPYK confirm: 15.8µM*; TbPYK orthogonal: 31.6µM*

Results for Cc1nc(NC(=O)CSc2nnc(C3CC3)n2N)c(Cl)cc1Cl ?
PI5P4Ka inh: -0.8; JMJD2A Tudor: 1.0%; PLK1 PBD inh: -0.8%; HP1b chromo inh: 48.9%

What do the screens show for `O=C(O)/C=C/C(=O)c1ccc2c(c1)CCc1ccccc1-2`?
BAZ2B inh: inconclusive; PI5P4Ka inh: inconclusive; JMJD2A Tudor: -33.1%; PLK1 PBD inh: 5.97µM*; G9a block: -1.9%[2.33 µM]; HP1b chromo inh: 17.1%; TbPYK confirm: 12.6µM*; TbPYK orthogonal: 15.8µM*
